Assay outcomes deposited in PubChem by National Center for Advancing Translational Sciences (NCATS).
HTT ATP protect = Huntington cell model cytoprotection by ATP luminescence; PC12 HTT-Q103 induced, cytoprotection, ATP luminescence, 40 h; Potency, µM (series often up to 56.4 µM), actives largely listed as activators; 0.14% of 230,000 active; active = well fitted curve in the direction sought with a large enough effect; inconclusive = small, poorly fitted or top-dose-only effect, or another doubt; inactive = no such curve, though single readings can be large; an effect the other way counts as inactive or inconclusive; also: nearly all actives have a fitted effect of over 45% in size
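PC12 cells stably carrying ecdysone-inducible Htt exon 1 (Q103)–GFP were induced with 100 nM tebufenozide (final) alongside library compounds in a dose series. Cytoprotection was scored as retained ATP by ATPlite luminescence.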
PNC inhibitor = inhibitors of perinucleolar compartment assembly | PC3M PTB-GFP, PNC prevalence imaging, 16 h; active compounds read low | activity change (PNC), negative = inhibition, % at 10 µM | 3.1% of 140,000 active | AID 2417;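 active = readout at or below -70, meaning at least 70% loss of cells showing the perinucleolar compartment, a nuclear body marking cancer cells; inconclusive = readout between -30 and a set limit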
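PC3M cells stably expressing PTB-GFP, 750–1000 cells/well, treated 16 h at 37 °C with compound (23 nl of library stock), in duplicate. After paraformaldehyde fixation and Hoechst stain, imaged at 20x; PNC prevalence scored by image analysis.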
GoLoco inh red = RGS12 GoLoco-Gai1 interaction inhibition; P63096; Gai1:RGS12 GoLoco peptide FP, rhodamine, 10 min; Potency, µM (doses to about 61.6 µM), most hits filed as inhibitors; 0.44% of 230,000 active; AID 880; active = well fitted inhibition curve with a large enough effect, not every such curve was filed as active; inactive = no such curve, though single readings can be large or run the other way; also: nearly all actives have a fitted effect of over 30% in size
ALDH1A1 block = inhibitors of human aldehyde dehydrogenase 1A1; 7.3% of 220,000 active; Potency, µM (top dose mostly 75.3 µM), actives largely listed as inhibitors; Purified ALDH1A1, NADH fluorescence, propionaldehyde substrate
Target sequence (P00352 whole entry, looked up): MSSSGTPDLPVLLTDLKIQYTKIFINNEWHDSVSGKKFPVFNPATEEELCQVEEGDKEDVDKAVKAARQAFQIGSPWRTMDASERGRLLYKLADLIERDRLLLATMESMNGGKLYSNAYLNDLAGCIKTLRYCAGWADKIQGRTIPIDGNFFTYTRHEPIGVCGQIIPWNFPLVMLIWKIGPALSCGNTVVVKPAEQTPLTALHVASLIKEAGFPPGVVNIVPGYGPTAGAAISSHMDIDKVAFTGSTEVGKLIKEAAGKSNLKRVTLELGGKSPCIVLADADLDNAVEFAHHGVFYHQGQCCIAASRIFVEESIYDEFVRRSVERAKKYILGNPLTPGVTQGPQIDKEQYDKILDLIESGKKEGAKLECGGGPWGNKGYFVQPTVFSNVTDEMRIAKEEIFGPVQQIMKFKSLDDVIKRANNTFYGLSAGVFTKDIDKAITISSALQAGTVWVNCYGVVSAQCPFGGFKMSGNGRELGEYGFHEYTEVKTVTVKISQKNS
HPGD inh = inhibitors of human 15-hydroxyprostaglandin dehydrogenase (HPGD); P15428; purified HPGD, NADH fluorescence kinetic, PGE2 substrate; Potency, µM, most hits filed as inhibitors; 4.3% of 150,000 active; AID 894
Target sequence (P15428 whole entry, looked up): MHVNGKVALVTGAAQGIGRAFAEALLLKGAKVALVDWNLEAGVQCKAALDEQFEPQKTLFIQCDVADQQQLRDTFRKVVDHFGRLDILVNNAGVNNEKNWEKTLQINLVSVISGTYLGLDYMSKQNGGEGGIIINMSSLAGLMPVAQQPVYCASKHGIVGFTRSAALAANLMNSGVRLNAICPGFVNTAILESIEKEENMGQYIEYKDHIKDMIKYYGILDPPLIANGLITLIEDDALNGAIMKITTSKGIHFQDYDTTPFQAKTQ
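NADH formation kinetics: reaction with 30 uM PGE2 and 1 mM NAD+ (final), 20 nM enzyme, Tris-HCl pH 8 with Tween 20, after 15 min compound preincubation at room temperature. Fluorescence change, last versus first of five reads.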
HTT aggregate = inhibitors of mutant huntingtin aggregate formation in PC12 cells; PC12 HttQ103-GFP aggregates, Acumen cytometry, 40 h; Potency, µM (series often up to 46.1 µM), hits mostly inhibitors; 1.1% of 220,000 active; active = well fitted curve in the direction sought with a large enough effect; inconclusive = small, poorly fitted or top-dose-only effect, or another doubt; inactive = no such curve, though single readings can be large; an effect the other way counts as inactive or inconclusive; also: nearly all actives have a fitted effect of over 60% in size
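PC12/HTTQ103-GFP, ecdysone-inducible; teb 100 nM; cpd qHTS titration; GFP aggregates read on laser cytometer, Ex 488/Em 500-530 nm.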
A number is an active result; - = inactive; ? = inconclusive; . = no result shown; [ ] = dose if it differs, or a comment. The list is not random: actives were taken first. Their share in the collection is about 11%. Unless noted, calls follow the shape of the dose curve; as a rule, active = well fitted inhibition curve with a large enough effect (not every such curve was filed as active); inconclusive = small, poorly fitted or top-dose-only effect, or another doubt; inactive = no such curve, though single readings can be large or run the other way.

SMILES	HTT ATP protect	PNC inhibitor	GoLoco inh red	ALDH1A1 block	HPGD inh	HTT aggregate
CC1c2nc3ccccc3n2C(CC(=O)NC2CC2)C(=O)N1Cc1ccccc1 (stereo not given)	-	.	-	-	.	-
Cn1c(SCc2n[nH]c(=S)o2)nnc1-c1ccccc1	.	?	-	-	-	-
O=C(O)c1ccccc1N/N=C/c1c(Sc2nnnn2-c2ccccc2)nc2ccccn2c1=O	-[10 µM]	.	-	2µM	.	-[9.22 µM]
O=C1/C(=C/c2ccccc2)[C@@H](NC2CCCCC2)c2ccccc21	-[10 µM]	.	-[14.2 µM]	-[13.5 µM]	-	.
COC(=O)[C@@]1(Cc2ccc(F)cc2)[C@H]2c3cc(C(=O)N4CCCC4)n(CCN4CNCC4=O)c3C[C@H]2CN1C(=O)c1ccccc1	-	.	-	-	-	.
Nc1ccccc1[N+](=O)[O-]	-	.	-	-	-	.
CCS(=O)(=O)Nc1ccc(Cc2ccncc2)cc1	-	?	-	-	1.26µM	-
Cc1ccc(NC(=O)CSc2ccc(-c3ccco3)nn2)cc1	-	.	-	3.2µM	.	-
COc1ccc(C2C(C(=O)/C=C/c3ccco3)=C(O)C(=O)N2CCN2CCOCC2)cc1 (stereo not given)	-	.	-	20µM	.	-
C/C(=C\c1ccccc1)C(=O)N1CCN(c2cccc(C(F)(F)F)c2)CC1	-[10 µM]	-91.0	-	-	25.1µM	-
OC(CNC1CCCC1)COCCOc1ccc(Br)cc1 (stereo not given)	-[10 µM]	.	-	.	.	-[9.22 µM]
C=CCn1c(SCC(=O)N2CCN(c3ccc(F)cc3)CC2)nnc1-c1ccco1	-[10 µM]	-	-	-	-	-
COc1cc2[nH]c(=O)n(Cc3ccccc3Cl)c(=O)c2cc1OC	-	-	-	?	-	-
CC1CCN(C(=O)c2ccc(C(=O)N3CCC(C)CC3)cc2)CC1	-[10 µM]	.	.	.	.	.
CCN1CCCC1CN(Cc1cc2ccc(C)cc2[nH]c1=O)C(=S)Nc1ccccc1OC (stereo not given)	-[10 µM]	-	-	-	-	-
COc1cc(SC#N)ccc1N=Cc1c(C)[nH]n(-c2cccc3ccccc23)c1=O	.	?	-	0.45µM	?	-
CSC(=S)N/N=C/c1ccccc1	-[10 µM]	.	-	?	.	-
Oc1ccc(C=Nc2cccc3ncccc23)c(O)c1	-[10 µM]	-	-	-	-	-
CCCCNC(=O)CN1CCC2(O)CCCCC2C1c1ccccc1OC (stereo not given)	-	-	-	?	-	-
COc1ccc(/C=C2\C(=O)ON=C2c2cccc([N+](=O)[O-])c2)cc1	-	.	-	17.8µM	.	-
CCOc1ccccc1OCc1nn2c(COc3ccccc3)nnc2s1	-	-	-	7.9µM	11µM	-
Cc1ccc(C(=O)CSc2nnc(CNc3nc(-c4ccccc4)cs3)n2C)cc1	-	-	-	14.1µM	-	?
COc1ccc(/C=C2/C(=O)ON=C2c2ccccc2)cc1OC	-	-	-	22.4µM	10µM	-
COc1cc2c(cc1OC)C1(CCCC1)CNC2c1cccc([N+](=O)[O-])c1 (stereo not given)	-	.	-	-	.	-
CCOC(=O)c1c(NC(=S)Nc2ccc(Cl)cc2)sc2c1CCN(C)C2	?	-	-	25µM	-	-
SMILES	HTT ATP protect	PNC inhibitor	GoLoco inh red	ALDH1A1 block	HPGD inh	HTT aggregate
CCSc1cc(N2CCOCC2)nc(-c2ccc(Cl)cc2)n1	.	?	-	-	-	-
CC(C)NC(=O)NC(=O)COC(=O)/C=C/c1ccccc1[N+](=O)[O-]	-[10 µM]	.	-	-	.	-
N#Cc1ccccc1Sc1ccccc1C(=O)OCC(=O)NC12CC3CC(CC(C3)C1)C2	-[10 µM]	-	-	-	13µM	-
NNC(=O)c1cc(O)c(O)c(O)c1	-	.	-	25µM	.	?
O=C(c1cnn2c(C(F)(F)F)cc(-c3ccc4c(c3)OCO4)nc12)N1CCCCC1	-[10 µM]	-	-	-	2.8µM	-
COCCCn1c(SCc2nnc(-c3ccccc3)o2)nc2sc3c(c2c1=O)CCC3	-	?	-	?	14µM	-
COc1ccc(CCNC(=O)CSc2nnc(Cn3c(=O)sc4ccccc43)n2C)cc1OC	-[0.074 µM]	-	.	-	.	-
COC(=O)C1=C(C)NC(C)=C(C(=O)OCCSc2ccccc2)C1C (stereo not given)	-	.	-	?	.	.
Cc1cc(C)n(C(=O)CCCn2nc(C)c([N+](=O)[O-])c2C)n1	-	.	-	-	.	?
CCNc1c2c(nc3ccccc13)CC(C)(C)CC2=O	-[1.9 µM]	?	-	14.1µM	-	-
COc1ccc(C(=O)N2CCC3(CC2)CN(c2cccc(-c4ccccc4)c2)C3)cc1	?	.	-	?	?	.
COc1ccc(N2C(=O)CC(Sc3ncn[nH]3)C2=O)c(OC)c1 (stereo not given)	-	-	.	14µM	.	-
CCn1c(/C=C/N(C(C)=O)c2ccccc2)[n+](CC)c2ccc(Cl)cc21	-[10 µM]	?	1.78µM	-	-	-
O=C(CN1CCSC1=NCc1ccccc1)c1ccc(Cl)c(Cl)c1	-[10 µM]	-	-	13µM	-	-
C=CCNC(=O)COC(=O)c1cccnc1Nc1ccccc1F	-	.	-	-	.	-
Cn1cc(/C=N/n2cnc3scc(-c4ccc(Cl)cc4)c3c2=O)c2ccccc21	-[0.074 µM]	-99	-	?	?	-
Cc1ccc(C(C[N+](=O)[O-])c2c(N)n(C)c(=O)n(C)c2=O)cc1 (stereo not given)	-[10 µM]	.	-	.	.	-[9.22 µM]
CC(NC(=S)NCc1ccc(F)cc1)C12CC3CC(CC(C3)C1)C2 (stereo not given)	-[10 µM]	.	-	?	.	-[9.22 µM]
Cc1cc([N+](=O)[O-])ccc1NC(=O)/C=C/c1cccs1	-[10 µM]	-112	-	?	-	-
COc1ccc(CNCCC(c2ccccc2)C2CCOC(C)(C)C2)cc1 (stereo not given)	.	.	-	-	.	-
O=C(NCc1ccccc1)C1CC(=O)N(c2ccc(OCC(=O)N3CCCC3)cc2)C1 (stereo not given)	-[10 µM]	-	-	-	-	-
Cc1nc2ccccc2nc(C)c1=NO	-	-	-	22µM	-	-
Cc1ccc(C(=O)NC(=S)Nc2ccc(Oc3ccc(Cl)cc3)cc2)cc1	-	-	-	17.8µM	-	?
CC/C(=N\NC(C)=O)c1ccc(OC(F)F)cc1	-	.	-	-	.	-
Cc1ccc(NC(=O)COC(=O)C(CC(C)C)N2C(=O)C3CC=CCC3C2=O)c(C)c1 (stereo not given)	-[10 µM]	-87.0	-	-	-	-
COc1ccc(Oc2ccc(N/C=C3\CCCC3=O)cc2)cc1	-[10 µM]	-	-	?	-	-
COc1ccc(S(=O)(=O)Nc2cc(C(=O)NCCC(C)C)ccc2N2CCOCC2)cc1	-	-	-	14.1µM	-	-
CC(=O)CC(C)(C)NC(C)=S	-[10 µM]	.	-	.	.	-[9.22 µM]
CCOC(=O)c1c(NC(=O)CC2SC(N)=NC2=O)sc2c1CCC(C)C2 (stereo not given)	-[10 µM]	-	-	16µM	-	?
CC(=O)Oc1c(C)cc(Cl)cc1C(=O)Nc1ccc([N+](=O)[O-])cc1Cl	-[10 µM]	-	-	-	-	0.25µM
